Source: PubChem BioAssay
Most compounds without a hit are left out; they make up all but 2.8% or so of the library.
SENP8 block-1 = inhibitors of human SENP8 protease; Q96LD8; recombinant SENP8, Nedd8 substrate fluorescence; inhibition, % at 20 µM; hit rate 0.64% among 360,000; in the data active = inhibition mostly above about 40%, no sharp cut-off; inactive = mostly below about 27%
Target sequence (Q96LD8 whole entry, looked up): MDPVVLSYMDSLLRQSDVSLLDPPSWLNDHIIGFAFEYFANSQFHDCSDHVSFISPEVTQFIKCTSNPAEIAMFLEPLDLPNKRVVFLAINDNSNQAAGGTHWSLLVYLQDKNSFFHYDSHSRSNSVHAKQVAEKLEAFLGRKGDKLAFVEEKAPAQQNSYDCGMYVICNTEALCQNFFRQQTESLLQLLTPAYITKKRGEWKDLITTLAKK
SENP8 block-2 = SENP8 protease inhibition; Q96LD8; purified SENP8, Z-RLRGG-aminoluciferin cleavage, luminescence; inhibition, % at 10 µM; hit rate 1.2% among 330,000; AID 2540; in the data active = inhibition above about 50%
HSP90 refold inh = blocks HSP90-mediated luciferase refolding in reticulocyte lysate. inhibition, % at 5.6 µM. hit rate 0.91% among 290,000. Rabbit reticulocyte lysate, luciferase refolding luminescence, 3 h;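 active = inhibition above the screen-wide mean plus 3 SD, computed separately per campaign, cut at about 16% in these data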;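 note: inhibitors lower the luminescence because luciferase stays unfolded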
SENP7 inh = SENP7 protease inhibition | Q9BQF6 | inhibition, % at 5 µM | recombinant SENP7, Z-RLRGG-aminoluciferin luminescence, 40 min | hit rate 1.5% among 330,000;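 active = inhibition above about 50% at the single test dose, limit read from the data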
SENP6 block = SENP6 protease inhibition. hit rate 1.8% among 330,000. inhibition, % at 10 µM. Recombinant SENP6 catalytic domain, aminoluciferin luminescence. AID 2599;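 active = inhibition above about 50% at the single tested dose, limit read from the data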
SENP8 conf = human SENP8 inhibition, confirmed | hit rate 40% among 6,200 | shares compounds with SENP7 inh | AID 488912 | Recombinant SENP8, Z-RLRGG-aminoluciferin luminescence, 60 min | inhibition, % at 12.5 µM;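 active = mean inhibition across replicates above about 50%, limit read from the data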
SENP6 confirm = human SENP6 inhibition, confirmed | recombinant SENP6, Z-RLRGG-aminoluciferin luminescence | hit rate 58% among 6,200 | AID 488915 | inhibition, % at 12.5 µM | shares compounds with SENP7 inh
SENP7 confirm = human SENP7 inhibition, confirmed | recombinant SENP7, Z-RLRGG-aminoluciferin luminescence, 40 min | AID 488917 | inhibition, % at 12.5 µM | hit rate 69% among 6,200 | shares compounds with SENP7 inh
Casp3 SENP sel = inhibits human caspase-3 in SENP selectivity test; hit rate 60% among 6,200; AID 488918; shares compounds with SENP7 inh; purified caspase-3, Z-DEVD-aminoluciferin luminescence, 60 min; inhibition, % at 12.5 µM;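 active = mean inhibition above about 50%, limit read from the data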
Target sequence (P42574 28-227 limits assumed): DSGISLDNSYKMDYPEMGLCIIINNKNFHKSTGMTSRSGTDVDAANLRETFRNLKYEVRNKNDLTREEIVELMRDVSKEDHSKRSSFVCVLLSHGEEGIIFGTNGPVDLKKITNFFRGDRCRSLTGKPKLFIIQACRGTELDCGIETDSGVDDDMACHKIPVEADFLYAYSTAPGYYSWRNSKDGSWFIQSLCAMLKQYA
Luc interf = counter-screen for SENP inhibitors: luminescence interference | hit rate 39% among 6,200 | inhibition, % at 12.5 µM | Pre-incubated SENP8/Z-RLRGG-aminoluciferin, luciferase luminescence interference | shares compounds with SENP7 inh | AID 488919;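 active = mean inhibition above about 50% when retested at one dose, limit read from the data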
Hits are given with their value; 0 = inactive; - = no result shown.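 Rule for the calls, unless noted: active = mean inhibition above about 50% in the one-dose retest (limit read from the data); inactive = the rest.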

SMILES | SENP8 block-1 | SENP8 block-2 | HSP90 refold inh | SENP7 inh | SENP6 block | SENP8 conf | SENP6 confirm | SENP7 confirm | Casp3 SENP sel | Luc interf
CCC(C)C(=O)Nc1nnc(-c2cccs2)s1 (stereo not given) | 0 | 0 | 0 | 0 | 0 | - | - | - | - | -
COc1cccc(-c2nc(-c3ccc(C(=O)O)cc3)no2)c1 | 0 | 95 | - | 97 | 99 | 99 | 100 | 103 | 99 | 86
COc1cccc(NC(=O)COc2ccccc2C(N)=O)c1 | 0 | 0 | 0 | 0 | 64.7 | 0 | 0 | 70.8 | 74.8 | 52.2
Cc1[nH]n(C(N)=S)c(=O)c1N=Nc1cccc([N+](=O)[O-])c1C | 0 | 88 | 0 | 71 | 96 | 96 | 95 | 102 | 92 | 88
COC(=O)CC1COc2ccccc2N1C(=O)c1ccc(Cl)cc1 (stereo not given) | 0 | 0 | 0 | 0 | 0 | - | - | - | - | -
O=C(NCC[C@@H]1CC[C@@H](NS(=O)(=O)c2ccccc2)[C@@H](CO)O1)c1cc(Cl)cc(Cl)c1 | 0 | - | - | - | - | - | - | - | - | -
Cc1ccc2nc(-c3ccc(NC(=O)CSCC(=O)O)cc3)sc2c1 | 0 | 65 | 0 | 0 | 82 | 0 | 66 | 88 | 55 | 68
Cn1c(=O)c2c(SCc3ccccc3)nc(C3CC3)nc2n(C)c1=O | 0 | 0 | 0 | 68 | 0 | 0 | 0 | 0 | 0 | 0
O=c1sc2ccccc2c(N2CCOCC2)c1[N+](=O)[O-] | 0 | 0 | 0 | 0 | 57 | 0 | 0 | 50 | 70 | 55
Cc1cc(/C=C2\SC(=S)N(C)C2=O)c(C)n1-c1cccc(O)c1 | 0 | 80 | 0 | 60 | 90 | 0 | 0 | 0 | 0 | 0
N#C/C(=C\c1ccc(Sc2ccccc2)o1)c1nc2ccccc2[nH]1 | 0 | 0 | 0 | 94 | 0 | 62 | 0 | 99 | 78 | 67
O=C(Nc1cccc(S(=O)(=O)N2CCOCC2)c1)c1ccc(N2CCOCC2)c([N+](=O)[O-])c1 | 0 | 0 | 0 | 0 | 0 | - | - | - | - | -
CC(=O)Nc1ccc(NC(=O)c2cc(=O)c3ccccc3o2)cc1 | 0 | 0 | 0 | 0 | 0 | - | - | - | - | -
Cc1ccnc(NC(=O)c2ccc(OCC3CCCO3)cc2)c1 (stereo not given) | 0 | 75 | - | 83 | 84 | 82 | 82 | 97 | 94 | 61
COc1ccccc1C(=O)Nc1ccc2c(c1)CCCN2C(=O)c1ccccc1 | 0 | 84 | 0 | 84 | 90 | 85 | 82 | 95 | 85 | 76
CSc1nc(N)n2nc(-c3ccc(Cl)cc3)cc2n1 | 0 | 89 | 0 | 98 | 94 | 0 | 0 | 0 | 0 | 0
O=C(/C=C/c1cccc([N+](=O)[O-])c1)Nc1cc(C(=O)O)cc(C(=O)O)c1 | 0 | 0 | 0 | 0 | 0 | - | - | - | - | -
NC(=O)C1CCN(C(=O)C2CC(=O)N(c3ccc(F)cc3)C2)CC1 (stereo not given) | 0 | 0 | 0 | 0 | 0 | - | - | - | - | -
O=C(c1ccccc1)c1coc2c1C(=O)c1ccccc1C2=O | 52 | 0 | 0 | 0 | 85 | 0 | 75 | 0 | 0 | 0
CCOC(=O)Nc1cccc(C(=O)O)c1 | 0 | 0 | 0 | 55 | 61 | 52 | 54 | 86 | 0 | 71
CC(=Nc1cccc(C)c1)c1sc2ccccc2c1O | 0 | 0 | 0 | 0 | 62.9 | 72.9 | 73.7 | 88.4 | 0 | 0
CCN(C(=O)CSc1nc2cc(Cl)ccc2c(=O)n1CC(C)C)C1CCS(=O)(=O)C1 (stereo not given) | 0 | 0 | - | 0 | 0 | - | - | - | - | -
Cn1c(COc2ccccc2)nc2ccccc21 | 0 | 0 | 0 | 0 | 0 | - | - | - | - | -
CCc1nnc(NC(=O)CN2CCOCC2)s1 | 0 | 0 | 0 | 99.3 | 0 | 0 | 0 | 0 | 0 | 0
COC(=O)c1ccc(N=NN2CCCCCC2)cc1 | 0 | 0 | 0 | 0 | 0 | - | - | - | - | -
O=C(Nc1nc2c(F)cc(F)cc2s1)c1ccccn1 | 0 | 64 | 0 | 93 | 70 | 61 | 69 | 0 | 79 | 0
Cn1cnnc1SCC(=O)N1CCc2ccccc2C1 | 0 | - | - | - | - | - | - | - | - | -
CN(C)c1ccc2nc3ccc(=O)cc-3sc2c1 | 0 | - | - | - | - | - | - | - | - | -
O=C(Oc1ccc2ccccc2c1Cl)N1CCCC1 | 0 | 0 | 0 | 57 | 73 | 0 | 52 | 84 | 53 | 59
